Compounds without any hit were thinned out: in the full panel of roughly 83,000, 20% have a hit.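 Growth was measured after 48 h exposure to one concentration of compound in 96-well plates. Values under 10 count as active.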 Values without a mark were called inactive. Active and inactive are the calls of the source.
Tests used:
Experiment in all cases: NCI-60 one-dose screen, 48 h (100 = growth as untreated, 0 = no growth, -100 = all killed)
Conditions in all cases: 10 µM unless noted
DU-145 prostate = system: DU-145 prostate
K-562 leukemia = system: K-562 leukemia
MALME-3M melanoma = system: MALME-3M melanoma
MDA-MB-231 breast = system: MDA-MB-231 breast
RXF 393 renal = system: RXF 393 renal
SF-268 CNS = system: SF-268 CNS
SF-295 CNS = system: SF-295 CNS
SF-539 CNS = system: SF-539 CNS
UACC-257 melanoma = system: UACC-257 melanoma
M14 melanoma = system: M14 melanoma

Row | Compound | growth (DU-145 prostate) | growth (K-562 leukemia) | growth (MALME-3M melanoma) | growth (MDA-MB-231 breast) | growth (RXF 393 renal) | growth (SF-268 CNS) | growth (SF-295 CNS) | growth (SF-539 CNS) | growth (UACC-257 melanoma) | growth (M14 melanoma)
1 | C#C[C@]1(O)CC[C@H]2[C@@H]3CC=C4c5sc(Nc6cccc(F)c6)nc5CC[C@]4(C)[C@H]3CC[C@@]21C | 31.3% | 0.936% (active) | 38.3% | 30.6% | -50.8% (active) | 37.1% | -51.9% (active) | -10.8% (active) | 44% | 11%
2 | CCOC(=O)c1ccc(NC2=C(Cl)C(=O)c3nc(C)ccc3C2=O)cc1 | 91% | 7.29% (active) | 11.7% | 77.4% | 45.6% | 70.8% | 65% | 54.3% | 44.2% | 52.4%
3 | CC(Nc1c(C#N)cnc2ccc(-c3cncc(-c4n[nH]c(=O)o4)c3)cc12)c1ccccc1 (stereo not given) | 8.39% (active) | 28.5% | -8.08% (active) | 17.2% | -24% (active) | 12.2% | -7.24% (active) | -12.8% (active) | 34.2% | 18.7%
4 | CN1CCN(c2ccc(Nc3nc(NCCCNS(=O)(=O)c4cccc(F)c4)c4sccc4n3)cc2)CC1 | 43.4% | 12.5% | -83.6% (active) | 36.1% | -71.4% (active) | 44.2% | 6.24% (active) | -80.4% (active) | -64% (active) | -62.2% (active)
5 | CC(=O)OCCCCN1C=C/C(=C\C(=O)n2ccc3ccccc32)c2ccccc21 | 109% | 90.6% | 106% | 86.6% | 115% | 103% | 103% | 100% | 112% | 101%
6 | CCCC[n+]1ccc(SCC(=O)n2ccc3ccccc32)c2ccccc21 | 94.6% | 66.9% | 95.9% | 92.4% | 94.9% | 101% | 96.5% | 103% | 95.7% | 98.8%
7 | Cc1ccc2c(n1)C(=O)C(Cl)=C(Nc1cccc(C(F)(F)F)c1)C2=O | 98.7% | 3.08% (active) | -5.42% (active) | 54.7% | -1.18% (active) | 100% | 110% | 106% | -4.17% (active) | 80.4%
8 | COc1ccc(CC(C)=C(c2ccc(OCCN3CCCC3)cc2)c2ccc(OCCN3CCCC3)cc2)cc1 | -88.6% (active) | 1.41% (active) | -82.9% (active) | -83.9% (active) | -95.3% (active) | -64.4% (active) | -87.7% (active) | -90.1% (active) | -86.6% (active) | -87.5% (active)
9 | C1=CC(c2nn3c(-c4ccccc4)nnc3s2)=Cc2ccccc2O1 | 84.8% | 43.5% | 74.1% | 78.3% | 22.7% | 77.8% | 97.9% | 71.7% | 67.8% | 65%
10 | O=C(CSc1nnc(-c2ccc(Cl)cc2)n1-c1ccccc1)Nc1ccc(Cl)cc1 | 62.1% | 59.1% | 51% | 12.9% | 22.9% | 41.4% | 17.2% | -15% (active) | 88.2% | 62.7%
11 | COC(=O)c1ccc(NC2=C(Cl)C(=O)C(C)=C(C)C2=O)cc1 | 85.3% | 4.61% (active) | 85% | 68.9% | 65.8% | 87.3% | 36.6% | 65.9% | 79.5% | 45.8%
12 | COc1cc(C(=O)c2cc(C(C)=O)c3cccc(C)n23)cc(OC)c1OC | 68.3% | 15.6% | 46.2% | 37.4% | 46.6% | 54% | 17.9% | 46.8% | 56% | 5.73% (active)
13 | Cc1csc(/N=C(N)/N=C(\N)c2cccc(C#N)c2)n1 | 97.8% | 43.5% | 68.8% | 88.7% | 73.9% | 77.4% | 51.7% | 76.7% | 80.8% | 45.2%
